# Reference: PubChem BioAssay (NCATS)
# Results filed as inconclusive are left out. A call without a number means that no potency is given here. Calls of active or inactive are those of the source. The call rests on the fitted dose curve; in most records, active means well fitted inhibition curve with a large enough effect; inconclusive means small, poorly fitted or top-dose-only effect; inactive means flat fitted curve, though single readings scatter.
# Experiments:
# Test in all cases: qHTS profiling for inhibitors of Plasmodium falciparum proliferation (AID 504749); further: nearly all actives have a fitted effect of over 60% in size
# Settings in all cases: P. falciparum in erythrocytes, SYBR Green DNA, 72 h; series mostly up to 28.7 µM
# CP247 = test system: CP247
# Outline: (§1)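 Readout was DNA-dye fluorescence from lysed cultures, ex 485/em 535 nm. Parasitized red cells had grown 72 h with compound; data scaled between 0.29 uM artemisinin and DMSO wells and corrected using vehicle-only plates.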
# CP250 = test system: CP250
# Outline: as §1
# CP256 = test system: CP256
# Outline: as §1
# CP260 = test system: CP260
# Outline: as §1
# CP262 = test system: CP262
# Outline: as §1
# CP266 = test system: CP266
# Outline: as §1
# CP268 = test system: CP268
# Outline: as §1
# CP269 = test system: CP269
# Outline: as §1
# CP286 = test system: CP286
# Outline: as §1
# CP291 = test system: CP291
# Outline: as §1
# CP297 = test system: CP297
# Outline: as §1
# CP305 = test system: CP305
# Outline: as §1
# CP315 = test system: CP315
# Outline: as §1
# CP325 = test system: CP325
# Outline: as §1
# CP329 = test system: CP329
# Outline: as §1
# CP335 = test system: CP335
# Outline: as §1
# DFO2036 = test system: DFO2036
# Outline: as §1
# DIV14 = test system: DIV14
# Outline: as §1
# CP252 = test system: CP252
# Outline: as §1
# CP265 = test system: CP265
# Outline: as §1
# Potency means the concentration at half of the fitted maximal effect.
Compound,Potency (CP247),Potency (CP250),Potency (CP256),Potency (CP260),Potency (CP262),Potency (CP266),Potency (CP268),Potency (CP269),Potency (CP286),Potency (CP291),Potency (CP297),Potency (CP305),Potency (CP315),Potency (CP325),Potency (CP329),Potency (CP335),Potency (DFO2036),Potency (DIV14),Potency (CP252),Potency (CP265)
COc1ccc(C(=O)c2ccccc2O)c(O)c1,inactive,inactive,inactive,inactive,inactive,inactive,inactive,inactive,inactive,inactive,inactive,inactive,inactive,inactive,inactive,inactive,inactive,–,–,–
CN1CCN(c2c(F)cc3c(=O)c(C(=O)O)cn4c3c2SCC4)CC1,inactive,inactive,–,–,inactive,inactive,–,–,–,–,–,–,inactive,–,inactive,–,–,inactive,–,–
N=C(N)N1CCc2ccccc2C1,inactive,inactive,inactive,–,inactive,inactive,inactive,inactive,inactive,inactive,inactive,inactive,inactive,inactive,inactive,inactive,inactive,inactive,inactive,inactive
O=C(O)C1(C(=O)O)CCC1.[NH2-].[NH2-].[Pt+2],inactive,inactive,inactive,–,inactive,inactive,inactive,inactive,inactive,inactive,inactive,inactive,inactive,inactive,inactive,inactive,inactive,inactive,inactive,inactive
C#C[C@]1(O)CC[C@H]2[C@@H]3CCC4=CC(=O)CC[C@@H]4[C@H]3CC[C@@]21CC,inactive,inactive,inactive,–,inactive,inactive,inactive,inactive,inactive,inactive,inactive,inactive,inactive,inactive,inactive,inactive,inactive,inactive,inactive,inactive
COc1cc(O)c(C(=O)c2ccccc2)cc1S(=O)(=O)O,inactive,inactive,–,–,inactive,inactive,inactive,–,inactive,inactive,inactive,–,inactive,inactive,inactive,–,inactive,–,inactive,–
CC(C)(C)CC(C)(C)c1ccc(O)c(-n2nc3ccccc3n2)c1,11.2 µM (active),–,–,–,inactive,inactive,inactive,inactive,–,inactive,inactive,inactive,inactive,inactive,inactive,–,–,13.5 µM (active),–,–
CCCN(CCc1cccs1)[C@H]1CCc2c(O)cccc2C1,8.91 µM (active),–,–,12.6 µM (active),–,–,10.7 µM (active),15.1 µM (active),10 µM (active),10.7 µM (active),6.75 µM (active),13.5 µM (active),–,12 µM (active),–,8.49 µM (active),10 µM (active),4.26 µM (active),11.2 µM (active),11.2 µM (active)
CC(C)(Cc1c[nH]c2ccccc12)NCC(O)COc1ccccc1C#N (configuration not stated),–,–,–,–,–,–,–,–,–,–,–,–,inactive,inactive,–,–,–,8.49 µM (active),–,–
CN(C)CCOC(c1ccc(Cl)cc1)c1ccccn1 (configuration not stated),–,inactive,–,–,inactive,–,–,–,–,–,–,–,inactive,–,inactive,–,inactive,–,–,7.08 µM (active)
OC(C#CCN1CCCC1)(c1ccccc1)c1ccccc1,–,–,–,8.91 µM (active),–,inactive,–,–,–,–,12 µM (active),–,inactive,–,–,–,–,–,–,–
CCN(CC)CCOC(=O)C1(c2ccccc2)CCCC1,–,inactive,inactive,–,inactive,–,–,–,–,–,–,–,–,–,inactive,–,inactive,–,inactive,inactive
CCN(CC)CCOc1ccc2c(c1)C(=O)c1cc(OCCN(CC)CC)ccc1-2,–,–,11.2 µM (active),–,inactive,–,–,–,10 µM (active),–,–,–,inactive,–,–,–,–,13.5 µM (active),–,–
O=C(CCN1CCN2CCCC2C1)N1c2ccccc2Sc2ccc(Cl)cc21 (configuration not stated),–,inactive,–,–,inactive,–,inactive,–,–,inactive,inactive,inactive,inactive,inactive,inactive,–,inactive,4.26 µM (active),–,inactive
Clc1cccc(C(c2ccc3nc[nH]c3c2)n2ccnc2)c1 (configuration not stated),–,–,–,–,inactive,–,–,–,–,–,–,–,–,–,–,–,10 µM (active),15.1 µM (active),–,–
CC(=O)O[C@H]1C[C@@H]2CC[C@@H]3[C@H](CC[C@@]4(C)[C@H]3C[C@H]([N+]3(C)CCCCC3)[C@@H]4OC(C)=O)[C@@]2(C)C[C@@H]1N1CCCCC1,inactive,–,–,–,–,–,inactive,–,–,inactive,–,–,inactive,–,–,–,inactive,–,–,–
CCCCCN=C(N)N/N=C/c1c[nH]c2ccc(OC)cc12,–,–,–,5.01 µM (active),inactive,–,–,13.5 µM (active),–,13.5 µM (active),–,–,inactive,–,–,6.01 µM (active),5.01 µM (active),2.69 µM (active),–,4.47 µM (active)
CC[N+](C)(CC)CCOC(=O)C(O)(c1ccccc1)C1CCCCC1 (configuration not stated),–,–,inactive,inactive,–,inactive,inactive,inactive,–,–,–,–,inactive,inactive,inactive,–,–,inactive,inactive,inactive
CN(C)CCN1C(=O)c2ccccc2N(C)c2ccccc21,–,inactive,–,–,inactive,inactive,–,–,–,–,13.5 µM (active),–,inactive,–,inactive,–,–,–,–,12.6 µM (active)
CCCCCCCCCCCCOCCOCCOCCOCCOCCOCCOCCOCCOCCO,–,–,–,–,inactive,inactive,inactive,inactive,inactive,inactive,inactive,inactive,inactive,inactive,inactive,–,inactive,–,–,–
CC1CCc2c(N3CCC(O)CC3)c(F)cc3c(=O)c(C(=O)O)cn1c23 (configuration not stated),–,inactive,inactive,12.6 µM (active),–,–,–,–,–,–,inactive,–,inactive,inactive,inactive,–,–,–,–,inactive
